Assay results as given in PubChem BioAssay (NCATS).
Values joined by “and” are separate entries in the source; they are usually repeats but may differ in a detail not shown here. Identical values can stand only once. Results filed as inconclusive are left out. A call without a number means that no potency is given here. Some structures have more than one record in an assay (separate samples or runs), and their calls can disagree. Active and inactive are the calls of the source. The call rests on the fitted dose curve; in most records, active means well fitted inhibition curve with a large enough effect; inconclusive means small, poorly fitted or top-dose-only effect; inactive means flat fitted curve, though single readings scatter.

What was measured:
Test in all cases: qHTS profiling for inhibitors of Plasmodium falciparum proliferation (AID 504749); further: nearly all actives have a fitted effect of over 60% in size
Details in all cases: P. falciparum in erythrocytes, SYBR Green DNA, 72 h; series mostly up to 28.7 µM
[1] = test system: CP203
Outline: (§1)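 P. falciparum-infected erythrocytes (0.3% parasitemia, 2.5% hematocrit final) were exposed to compounds for 72 h at 37 C in 5% CO2, then lysed with SYBR Green buffer overnight at room temperature; parasite DNA fluorescence was normalized to artemisinin and DMSO controls.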

[2] = test system: CP211
Outline: as §1

[3] = test system: CP215
Outline: as §1

[4] = test system: CP217
Outline: as §1

[5] = test system: CP237
Outline: as §1

[6] = test system: CP238
Outline: as §1

[7] = test system: CP247
Outline: as §1

[8] = test system: CP250
Outline: as §1

[9] = test system: CP252
Outline: as §1

[10] = test system: CP256
Outline: as §1

[11] = test system: CP262
Outline: as §1

[12] = test system: CP265
Outline: as §1

[13] = test system: CP266
Outline: as §1

[14] = test system: CP268
Outline: as §1

[15] = test system: CP269
Outline: as §1

[16] = test system: CP286
Outline: as §1

[17] = test system: CP291
Outline: as §1

[18] = test system: CP297
Outline: as §1

[19] = test system: CP305
Outline: as §1

[20] = test system: CP260
Outline: as §1
Potency means the concentration at half of the fitted maximal effect.

Structure (SMILES)	Potency [1]	Potency [2]	Potency [3]	Potency [4]	Potency [5]	Potency [6]	Potency [7]	Potency [8]	Potency [9]	Potency [10]	Potency [11]	Potency [12]	Potency [13]	Potency [14]	Potency [15]	Potency [16]	Potency [17]	Potency [18]	Potency [19]	Potency [20]
O=C(CS(=O)C(c1ccccc1)c1ccccc1)NO (stereo not drawn)	inactive	inactive	inactive	inactive	inactive	inactive	inactive	inactive	inactive	inactive	inactive	inactive	inactive	inactive	inactive	inactive	inactive	inactive	inactive	
Clc1ccc(C2(Cn3cncn3)OCCO2)c(Cl)c1	inactive	inactive	inactive	inactive	inactive	inactive	inactive	inactive	inactive	inactive	inactive	inactive	inactive	inactive	inactive	inactive	inactive	inactive	inactive	inactive
COC([CH2][Hg])CNC(=O)c1ccccc1OCC(=O)O (stereo not drawn)	inactive	inactive	inactive	inactive	inactive	inactive	inactive	inactive	inactive	inactive	inactive	inactive	inactive	inactive	inactive	inactive	inactive	inactive	inactive	
ClC1C(Cl)C(Cl)C(Cl)C(Cl)C1Cl (stereo not drawn)	inactive	inactive	inactive	inactive	inactive	inactive	inactive	inactive	inactive	inactive	inactive	inactive	inactive	inactive	inactive	inactive	inactive	inactive	inactive	inactive
O=S(=O)(O)c1cc(O)ccc1O	inactive	inactive	inactive	inactive	inactive	inactive	inactive	inactive	inactive	inactive	inactive	inactive	inactive	inactive	inactive	inactive	inactive	inactive	inactive	inactive
CCC1(c2ccccc2)C(=O)NC(=O)NC1=O	inactive	inactive	inactive	inactive	inactive	inactive	inactive	inactive	inactive	inactive	inactive	inactive	inactive	inactive	inactive	inactive	inactive	inactive	inactive	inactive
CC(C)CCON=O	inactive	inactive	inactive	inactive	inactive	inactive	inactive	inactive	inactive	inactive	inactive	inactive	inactive	inactive	inactive	inactive	inactive	inactive	inactive	inactive
C[N+]1(C)CCCCC1COC(=O)C(O)(c1ccccc1)c1ccccc1 (stereo not drawn)	inactive	inactive	inactive	inactive	inactive	inactive	inactive	inactive	inactive		inactive	inactive	inactive	inactive	inactive	inactive	inactive	inactive	inactive	
CC(C)(C)c1cc(O)ccc1O	15.1 µM (active)	12 µM (active) and inactive	10.7 µM (active)	8.91 µM (active)	6.31 µM (active)	10 µM (active)	4.47 µM (active)	7.94 µM (active)	8.91 µM (active) and inactive	11.2 µM (active)	12 µM (active) and inactive	11.2 µM (active) and 12.6 µM (active)	inactive		13.5 µM (active)	3.98 µM (active)	15.1 µM (active)	12 µM (active)	13.5 µM (active)	6.31 µM (active)
NCC(O)c1cccc(O)c1 (stereo not drawn)	inactive	inactive	inactive	inactive	inactive	inactive	inactive	inactive	inactive	inactive	inactive	inactive		inactive	inactive	inactive	inactive	inactive	inactive	inactive
S=C=S	inactive	inactive	inactive	inactive	inactive	inactive	inactive	inactive	inactive	inactive	inactive	inactive	inactive	inactive	inactive	inactive	inactive	inactive	inactive	inactive
CNC1(c2ccccc2Cl)CCCCC1=O (stereo not drawn)	inactive	inactive	inactive	inactive	8.91 µM (active) and 7.94 µM (active)	inactive	inactive	inactive	inactive	inactive	inactive	inactive	inactive	inactive	inactive	inactive	inactive	inactive	inactive	inactive
CCCCCCCCOC(=O)c1ccccc1C(=O)OCCCCCCCC	inactive	inactive	inactive	inactive	inactive	inactive	inactive	inactive	inactive	inactive	inactive	inactive	inactive	inactive	inactive	inactive	inactive	inactive	inactive	inactive
[N-]=[N+]=CC(=O)OCC(N)C(=O)O (stereo not drawn)	inactive	inactive	inactive	inactive	inactive	inactive	inactive	inactive	inactive	inactive	inactive	inactive	inactive	inactive	inactive	inactive	inactive	inactive	inactive	
CCCC(C)(COC(N)=O)COC(=O)NC1CC1 (stereo not drawn)	inactive	inactive	inactive	inactive	inactive	inactive	inactive	inactive	inactive	inactive	inactive	inactive	inactive	inactive	inactive	inactive	inactive	inactive	inactive	inactive
